Shown is part of a subset that was picked to be rich in the strongest signals.
What was measured:
Experiment in all cases: glycan array binding signal (z-score within array); higher = stronger binding
Settings in all cases: glycan notation: IUPAC condensed, linker removed
[1] = molecular target: Fuc(a1-2)Gal(b1-4)[Fuc(a1-3)]GlcNAc(b1-2)[Fuc(a1-2)Gal(b1-4)[Fuc(a1-3)]GlcNAc(b1-4)]Man(a1-3)[Fuc(a1-2)Gal(b1-4)[Fuc(a1-3)]GlcNAc(b1-2)Man(a1-6)]Man(b1-4)GlcNAc(b1-4)GlcNAc
Summary of the method: (§1)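 From the Consortium for Functional Glycomics database, 3228 arrays were curated, keeping only those whose protein sequence was available. Binding is given as a within-array Z-score averaged across arrays sharing a protein sequence and across linkers. Negative Z-scores can be read as non-binding.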

[2] = molecular target: Fuc(a1-2)[Gal(a1-3)]Gal(b1-3)GalNAc(b1-3)Gal(a1-4)Gal(b1-4)Glc
Summary of the method: as §1

[3] = molecular target: Fuc(a1-2)[Gal(a1-3)]Gal(b1-3)GlcNAc(b1-2)Man(a1-3)[Fuc(a1-2)[Gal(a1-3)]Gal(b1-3)GlcNAc(b1-2)Man(a1-6)]Man(b1-4)GlcNAc(b1-4)GlcNAc
Summary of the method: as §1

[4] = molecular target: Fuc(a1-2)[Gal(a1-3)]Gal(b1-4)[Fuc(a1-3)]Glc
Summary of the method: as §1

[5] = molecular target: Fuc(a1-2)[GalNAc(a1-3)]Gal(b1-3)GlcNAc(b1-3)GalNAc
Summary of the method: as §1

[6] = molecular target: Fuc(a1-2)[GalNAc(a1-3)]Gal(b1-4)GlcNAc(b1-2)Man(a1-3)[Fuc(a1-2)[GalNAc(a1-3)]Gal(b1-4)GlcNAc(b1-2)Man(a1-6)]Man(b1-4)GlcNAc(b1-4)GlcNAc
Summary of the method: as §1

Fuc(a1-3)GlcNAc = molecular target: Fuc(a1-3)GlcNAc
Summary of the method: as §1

[7] = molecular target: Fuc(a1-3)[Gal(b1-4)]GlcNAc(b1-3)Gal(b1-4)[Fuc(a1-3)]GlcNAc
Summary of the method: as §1

[8] = molecular target: Fuc(a1-3)[Gal(b1-4)]GlcNAc6S
Summary of the method: as §1

[9] = molecular target: Gal(a1-3)Gal(b1-4)GlcNAc(b1-2)Man(a1-3)[Gal(a1-3)Gal(b1-4)GlcNAc(b1-2)Man(a1-6)]Man(b1-4)GlcNAc(b1-4)GlcNAc
Summary of the method: as §1

[10] = molecular target: Gal(a1-3)Gal(b1-4)[Fuc(a1-3)]GlcNAc
Summary of the method: as §1

[11] = molecular target: Gal(a1-3)Gal(b1-4)[Fuc(a1-3)]GlcNAc(b1-2)Man(a1-3)[Gal(a1-3)Gal(b1-4)[Fuc(a1-3)]GlcNAc(b1-2)Man(a1-6)]Man(b1-4)GlcNAc(b1-4)GlcNAc
Summary of the method: as §1

Gal(a1-4)Gal(b1-4)Glc = molecular target: Gal(a1-4)Gal(b1-4)Glc
Summary of the method: as §1

Gal(b1-3)GlcNAc = molecular target: Gal(b1-3)GlcNAc
Summary of the method: as §1

[12] = molecular target: Gal(b1-3)GlcNAc(b1-2)Man(a1-3)[GlcNAc(b1-4)][Gal(b1-3)GlcNAc(b1-2)Man(a1-6)]Man(b1-4)GlcNAc(b1-4)GlcNAc
Summary of the method: as §1

[13] = molecular target: Gal(b1-4)GlcNAc(b1-3)Gal(b1-4)GlcNAc(b1-2)Man(a1-3)[Gal(b1-4)GlcNAc(b1-3)Gal(b1-4)GlcNAc(b1-2)Man(a1-6)]Man(b1-4)GlcNAc(b1-4)GlcNAc
Summary of the method: as §1

[14] = molecular target: Gal(b1-4)GlcNAc(b1-3)Gal(b1-4)GlcNAc(b1-3)Gal(b1-4)GlcNAc(b1-2)Man(a1-3)[Gal(b1-4)GlcNAc(b1-3)Gal(b1-4)GlcNAc(b1-3)Gal(b1-4)GlcNAc(b1-2)Man(a1-6)]Man(b1-4)GlcNAc(b1-4)GlcNAc
Summary of the method: as §1

[15] = molecular target: Gal(b1-4)GlcNAc(b1-3)Gal(b1-4)GlcNAc(b1-3)Gal(b1-4)GlcNAc(b1-3)Gal(b1-4)GlcNAc(b1-3)Gal(b1-4)GlcNAc(b1-2)Man(a1-3)[Gal(b1-4)GlcNAc(b1-3)Gal(b1-4)GlcNAc(b1-3)Gal(b1-4)GlcNAc(b1-3)Gal(b1-4)GlcNAc(b1-3)Gal(b1-4)GlcNAc(b1-2)Man(a1-6)]Man(b1-4)GlcNAc(b1-4)GlcNAc
Summary of the method: as §1

[16] = molecular target: Gal3S(b1-4)[Fuc(a1-3)]Glc6S
Summary of the method: as §1

[17] = molecular target: Gal3S(b1-4)[Fuc(a1-3)]GlcNAc
Summary of the method: as §1

Gal3S6S(b1-4)GlcNAc = molecular target: Gal3S6S(b1-4)GlcNAc
Summary of the method: as §1

Gal6S(b1-4)GlcNAc6S = molecular target: Gal6S(b1-4)GlcNAc6S
Summary of the method: as §1

GalNAc(b1-6)GalNAc = molecular target: GalNAc(b1-6)GalNAc
Summary of the method: as §1

[18] = molecular target: GlcNAc(a1-4)Gal(b1-4)GalNAc
Summary of the method: as §1

[19] = molecular target: GlcNAc(a1-4)Gal(b1-4)GlcNAc
Summary of the method: as §1

[20] = molecular target: GlcNAc(b1-2)Man(a1-3)[GlcNAc(b1-4)][GlcNAc(b1-2)Man(a1-6)]Man(b1-4)GlcNAc(b1-4)[Fuc(a1-6)]GlcNAc
Summary of the method: as §1

[21] = molecular target: GlcNAc(b1-3)Gal(b1-4)GlcNAc(b1-2)Man(a1-3)[GlcNAc(b1-3)Gal(b1-4)GlcNAc(b1-2)Man(a1-6)]Man(b1-4)GlcNAc(b1-4)[Fuc(a1-6)]GlcNAc
Summary of the method: as §1

[22] = molecular target: GlcNAc(b1-3)Gal(b1-4)GlcNAc(b1-3)Gal(b1-4)GlcNAc(b1-3)Gal(b1-4)GlcNAc(b1-2)Man(a1-3)[GlcNAc(b1-3)Gal(b1-4)GlcNAc(b1-3)Gal(b1-4)GlcNAc(b1-3)Gal(b1-4)GlcNAc(b1-2)Man(a1-6)]Man(b1-4)GlcNAc(b1-4)[Fuc(a1-6)]GlcNAc
Summary of the method: as §1

[23] = molecular target: GlcNAc(b1-3)Gal(b1-4)GlcNAc(b1-3)Gal(b1-4)GlcNAc(b1-3)Gal(b1-4)GlcNAc(b1-2)[GlcNAc(b1-3)Gal(b1-4)GlcNAc(b1-3)Gal(b1-4)GlcNAc(b1-3)Gal(b1-4)GlcNAc(b1-6)]Man(a1-6)[GlcNAc(b1-3)Gal(b1-4)GlcNAc(b1-3)Gal(b1-4)GlcNAc(b1-3)Gal(b1-4)GlcNAc(b1-2)Man(a1-3)]Man(b1-4)GlcNAc(b1-4)[Fuc(a1-6)]GlcNAc
Summary of the method: as §1

[24] = molecular target: Neu5Ac(a2-3)Gal(b1-3)GalNAc(b1-4)[Neu5Ac(a2-3)]Gal(b1-4)Glc
Summary of the method: as §1

[25] = molecular target: Neu5Ac(a2-3)Gal(b1-3)GalNAc(b1-4)[Neu5Ac(a2-8)Neu5Ac(a2-3)]Gal(b1-4)Glc
Summary of the method: as §1

[26] = molecular target: Neu5Ac(a2-3)Gal(b1-3)GlcNAc(b1-2)[Neu5Ac(a2-3)Gal(b1-3)GlcNAc(b1-4)]Man(a1-6)[Neu5Ac(a2-3)Gal(b1-3)GlcNAc(b1-2)Man(a1-3)]Man(b1-4)GlcNAc(b1-4)GlcNAc
Summary of the method: as §1

[27] = molecular target: Neu5Ac(a2-3)Gal(b1-4)GlcNAc(b1-3)Gal(b1-4)GlcNAc(b1-2)Man(a1-3)[Neu5Ac(a2-3)Gal(b1-4)GlcNAc(b1-3)Gal(b1-4)GlcNAc(b1-2)Man(a1-6)]Man(b1-4)GlcNAc(b1-4)GlcNAc
Summary of the method: as §1

[28] = molecular target: Neu5Ac(a2-3)Gal(b1-4)GlcNAc(b1-3)Gal(b1-4)GlcNAc(b1-3)Gal(b1-4)GlcNAc(b1-2)Man(a1-3)[Neu5Ac(a2-3)Gal(b1-4)GlcNAc(b1-3)Gal(b1-4)GlcNAc(b1-3)Gal(b1-4)GlcNAc(b1-2)Man(a1-6)]GalNAc
Summary of the method: as §1

[29] = molecular target: Neu5Ac(a2-3)Gal(b1-4)[Fuc(a1-3)]GlcNAc(b1-3)GalNAc
Summary of the method: as §1

[30] = molecular target: Neu5Ac(a2-3)[GalNAc(b1-4)]Gal(b1-4)Glc
Summary of the method: as §1

[31] = molecular target: Neu5Ac(a2-6)Gal(b1-4)GlcNAc(b1-2)[Neu5Ac(a2-6)Gal(b1-4)GlcNAc(b1-6)]Man(a1-6)[Neu5Ac(a2-6)Gal(b1-4)GlcNAc(b1-2)Man(a1-3)][GlcNAc(b1-4)]Man(b1-4)GlcNAc(b1-4)GlcNAc
Summary of the method: as §1

[32] = molecular target: Neu5Ac(a2-6)Gal(b1-4)GlcNAc(b1-3)Gal(b1-4)GlcNAc
Summary of the method: as §1

[33] = molecular target: Neu5Ac(a2-6)Gal(b1-4)GlcNAc(b1-3)Gal(b1-4)GlcNAc(b1-3)Gal(b1-4)GlcNAc(b1-2)Man(a1-3)[Neu5Ac(a2-6)Gal(b1-4)GlcNAc(b1-3)Gal(b1-4)GlcNAc(b1-3)Gal(b1-4)GlcNAc(b1-2)Man(a1-6)]GalNAc
Summary of the method: as §1

[34] = molecular target: Neu5Ac(a2-6)Gal(b1-4)GlcNAc(b1-3)Gal(b1-4)GlcNAc(b1-3)[Neu5Ac(a2-6)Gal(b1-4)GlcNAc(b1-3)Gal(b1-4)GlcNAc(b1-6)]GalNAc
Summary of the method: as §1

[35] = molecular target: Neu5Ac(a2-6)Gal(b1-4)GlcNAc(b1-3)Gal(b1-4)[Fuc(a1-3)]GlcNAc(b1-3)Gal(b1-4)[Fuc(a1-3)]GlcNAc
Summary of the method: as §1

[36] = molecular target: Neu5Ac(a2-8)Neu5Ac(a2-3)Gal(b1-4)Glc
Summary of the method: as §1

[37] = molecular target: Neu5Ac(a2-8)Neu5Ac(a2-3)[GalNAc(b1-4)]Gal(b1-4)Glc
Summary of the method: as §1

B1: Clec49 (Caenorhabditis elegans) (protein)
chain: MTRLTLLLFGLLGAATAQTCNTGGIYNEQFNRCYQYFTAPAQFSFAEQQCNLLGGHLASVQNGQENALLQSNAANSFKRSNYSDYWIGATDLETSGTWKWTDPSVTFDYSNWQLGEPQSGSDCAIQDKGDGTWSAIGCTSYRPYVCVTPVIMTATCPPITTPIPTTCPTPAPCPIKQCVPSCDQGWTYFSPTDFCYRVYHGEKFNDAEASCVLLGGHLASIHSLTENTFVNNIASCGIKEGKYEHLAWIGMRKVGQDWVWTDGTPSDYFNWAPKQPDNPKKELCVQTAPDLSHDKWYENWNNLECNEVMRAYICKKASIHN
glycan array binding signal (z-score) [1]: 6.67 | glycan array binding signal (z-score) [2]: 0.061 | glycan array binding signal (z-score) [3]: 2.31 | glycan array binding signal (z-score) [4]: -0.454 | glycan array binding signal (z-score) [5]: 4.18 | glycan array binding signal (z-score) [6]: 0.062 | glycan array binding signal (z-score) (Fuc(a1-3)GlcNAc): -0.399 | glycan array binding signal (z-score) [7]: 0.226 | glycan array binding signal (z-score) [8]: -0.462 | glycan array binding signal (z-score) [9]: 0.541 | glycan array binding signal (z-score) [10]: 0.246 | glycan array binding signal (z-score) [11]: 2.45 | glycan array binding signal (z-score) (Gal(a1-4)Gal(b1-4)Glc): -0.394 | glycan array binding signal (z-score) (Gal(b1-3)GlcNAc): -0.244 | glycan array binding signal (z-score) [12]: 3.15 | glycan array binding signal (z-score) [13]: 2.54 | glycan array binding signal (z-score) [14]: 2.57 | glycan array binding signal (z-score) [15]: 0.133 | glycan array binding signal (z-score) [16]: -0.488 | glycan array binding signal (z-score) [17]: -0.647 | glycan array binding signal (z-score) (Gal3S6S(b1-4)GlcNAc): -0.612 | glycan array binding signal (z-score) (Gal6S(b1-4)GlcNAc6S): 0.322 | glycan array binding signal (z-score) (GalNAc(b1-6)GalNAc): -0.155 | glycan array binding signal (z-score) [18]: -0.484 | glycan array binding signal (z-score) [19]: -0.068 | glycan array binding signal (z-score) [20]: 0.223 | glycan array binding signal (z-score) [21]: 0.489 | glycan array binding signal (z-score) [22]: -0.119 | glycan array binding signal (z-score) [23]: 0.571 | glycan array binding signal (z-score) [24]: 1.48 | glycan array binding signal (z-score) [25]: -0.511 | glycan array binding signal (z-score) [26]: 3.69 | glycan array binding signal (z-score) [27]: 2.19 | glycan array binding signal (z-score) [28]: 5.23 | glycan array binding signal (z-score) [29]: 14.5 | glycan array binding signal (z-score) [30]: -0.075 | glycan array binding signal (z-score) [31]: 0.372 | glycan array binding signal (z-score) [32]: -0.634 | glycan array binding signal (z-score) [33]: 0.32 | glycan array binding signal (z-score) [34]: 2.58 | glycan array binding signal (z-score) [35]: 0.181 | glycan array binding signal (z-score) [36]: -0.326 | glycan array binding signal (z-score) [37]: -0.424

Reference: the supplement of paper PMC8728848
